# PubChem BioAssay
# Experiment: binders of probe aFSTL3 on microarray, primary screen, stem cell growth factor project, biochemical, small-molecule microarray, fluorescence 635/667 (AID 1064);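 further: measures binding of the biotinylated anti-FSTL3 antibody to printed compounds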
# Conditions: higher = more signal
row,SMILES,composite z-score
1,C=C(CCCC)/C(=C/C[C@H](OC(C)=O)c1ccc(CO)o1)c1cc(C(=O)OC)ccc1OC,-0.509
2,CC(C)(C)OC(=O)CC[C@]1(C(=O)NCC(O)CO)N=C(c2ccc(OCCCO)cc2)O[C@H]1c1ccccc1CN=[N+]=[N-] (stereo not given in full),1.32
3,COC(=O)[C@@]1(Cc2ccc(OC)cc2)[C@H]2c3cc(C(=O)N(C)C)n(Cc4ccc(OC)c(OC)c4)c3C[C@H]2CN1C(=O)c1ccccc1,0.42
4,[N-]=[N+]=NCc1ccccc1C[C@@]1(C(=O)NCc2ccccc2)N=C(c2ccc(OCCCO)cc2)O[C@@H]1c1ccccc1CN=[N+]=[N-],0.705
5,[N-]=[N+]=NCc1ccccc1[C@H]1OC(c2ccc(OCCCO)cc2)=N[C@@]1(Cc1ccccc1)C(=O)O,0.227
6,NC(=O)NCC#Cc1ccc2c(c1)[C@]1(C(=O)N2)[C@H](C(=O)NC[C@H](O)c2ccccc2)[C@H]2C(=O)O[C@H](c3ccccc3)[C@H](c3ccccc3)N2[C@@H]1c1ccccc1OCCO,-0.226
7,C=C(C(=O)CC[C@H](OC(=O)c1cccnc1)c1ccccc1OCCO)C(C)C,0.0323
8,COc1ccc([Si](C)(C)[C@@H]2[C@@H](CCO)O[C@]3(C(=O)N(Cc4ccc(N5C(=O)c6cccc7cccc5c67)cc4)c4ccccc43)[C@H]2C)cc1,0.458
9,COc1ccc([Si](C)(C)[C@H]2[C@H](CCO)O[C@@]3(C(=O)N(Cc4ccccc4)c4ccc(N5C(=O)COc6ccccc65)cc43)[C@@H]2C)cc1,0.253
10,O=C1C2C=CC(C(O)c3ccccn3)N(Nc3ccccc3F)C2C(=O)N1c1ccccc1 (stereo not given),-0.22
